According to PubChem BioAssay (EPA / NIEHS):
Results filed as inconclusive are left out. Active and inactive are the calls of the source. Rule for the calls, unless noted: active = hit-call score of the fitted dose curve at least 0.9, where 1 is the maximum; inactive = score below 0.9.

Key:
DIO1 (gene 1733) = assay: CCTE_GLTED_hDIO1: CCTE's human Deiodinase 1 (DIO1) Inhibition Assay, Great Lakes Toxicology and Ecology Division (GLTED) Lab (AID 2283987; active = hit-call score of the fitted dose curve at least 0.9, where 1 is the maximum;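 note: isolated human DIO1 enzyme in a cell-free setup rather than cells; enzyme activity read as free iodide liberated from substrate via Sandell-Kolthoff colorimetry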)
How it was run: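 Cell-free human DIO1 enzyme incubated 3 h with test chemical; iodide freed from substrate then measured by Sandell-Kolthoff absorbance. Run in triplicate; loss of signal relative to DMSO taken as inhibition.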

[1] = CCTE_Simmons_MITO_basal_resp_rate: CCTE's HepG2 Seahorse XF Respirometric Screening Assay at Basal Respiratory State, Simmons Lab (AID 2284001); settings: actives raise or lower the signal
How it was run: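 Readout is oxygen consumption rate after test compound injection, measured by Seahorse XF in HepG2 cells. Seven concentrations from 125 nM up to 100 uM final are tested, and activity in either direction is fitted against DMSO.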

[2] = CCTE_Simmons_MITO_inhib_resp_rate: CCTE's HepG2 Seahorse XF Respirometric Screening Assay at Inhibited Respiratory State [full ETC block], Simmons Lab (AID 2284006); settings: actives raise or lower the signal
How it was run: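 This endpoint is the respiration rate remaining after rotenone/antimycin A block, in HepG2 cells on a Seahorse XF96. Chemicals spanned 125 nM–100 uM final, in three biological replicates. OCR was read every 6 minutes for 72 minutes and compared with DMSO vehicle.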

[3] = CCTE_Simmons_MITO_viability: CellTiter-Glo Viability Assessment for CCTE's HepG2 Seahorse XF Respirometric Screening Assay [post-hoc], Simmons Lab (AID 2284007; active = hit-call score of the fitted dose curve at least 0.9, where 1 is the maximum)
How it was run: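 Luciferase-coupled ATP read-out after the Seahorse run: HepG2 cells treated 90 minutes with test chemical, 7-point series of 125 nM–100 uM final, in triplicate biological runs. Vehicle DMSO; dichlone as positive control over 8 concentrations.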

[4] = CCTE_Harrill_HTTr_Viability_MCF7: CCTE's 6-hour Cell Viability Assessment for the High-Throughput Transcriptomics (HTTr) Platform, in MCF-7 cells cultured in DMEM + 10% fetal bovine serum, Harrill Lab (AID 2284010)
How it was run: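 Propidium iodide exclusion, imaged by high-content analysis, gauged viability after a six-hour exposure across eight concentrations. Cells were MCF-7 grown in DMEM with 10% fetal bovine serum; fits run in both directions against DMSO.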

[5] = CCTE_Harrill_HTTr_Apoptosis_MCF7: CCTE's 6-hour Apoptosis Assessment for the High-Throughput Transcriptomics (HTTr) Platform, in MCF-7 cells cultured in DMEM + 10% fetal bovine serum, Harrill Lab (AID 2284011)
How it was run: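 MCF-7 cells in DMEM + 10% FBS exposed 6 h to chemicals over an eight-point dilution series. Caspase-3/7 activation imaged by high-content CellEvent Green staining; fitted bidirectionally versus DMSO.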

[6] = CCTE_Harrill_HTTr_CellCount_MCF7: CCTE's Cell Proliferation Assessment for the High-Throughput Transcriptomics (HTTr) Platform, Harrill Lab (AID 2284012; active = hit-call score of the fitted dose curve at least 0.9, where 1 is the maximum;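 note: cells exposed to compound for six hours; intended direction is loss of nuclei count meaning fewer cells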)
How it was run: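 Cell count from high-content imaging of Hoechst-labeled nuclei serves as viability/growth readout. Chemicals were applied to MCF-7 cells in eight concentrations for six hours, with fitting in both directions relative to DMSO.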

[7] = CCTE_Shafer_MEA_acute_spike_number: CCTE's Neural Acute Assay for Total Number of Spikes, Shafer Lab (AID 2284008);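 for AC50: curve fitted for decrease in spike count so AC50 reflects inhibitors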
How it was run: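 Rat primary cortical neurons on 48-well MEA plates, DIV 13 or 15, at 37 C. 40 min baseline then 40 min with compound (0.03-40 uM); spikes detected at 8x rms noise, expressed as percent change from baseline.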

[8] = CCTE_Shafer_MEA_acute_firing_rate_mean: CCTE's Neural Acute Assay for Mean Firing Rate, Shafer Lab (AID 2284009);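 note: analyzed for loss of signal so actives lower firing rate relative to DMSO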
How it was run: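 Spontaneous spiking of primary rat cortical networks, DIV 13/15, 37 C. Compound 0.03-40 uM, n ≥3 wells; 40 min baseline vs 40 min treated. Endpoint fitted in loss-of-signal direction against DMSO.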

[9] = CCTE_Shafer_MEA_acute_burst_duration_mean: CCTE's Neural Acute Assay for Mean Burst Duration, Shafer Lab (AID 2284014);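 note: hits are decreases in mean burst duration relative to DMSO controls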
How it was run: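 Acute exposure of mature rat cortical networks (DIV 13 or 15) grown on microelectrode arrays to 0.03-40 uM compound. Mean burst duration compared with the 40-min pre-dose baseline over a 40-min post-dose recording at 37 C.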

[10] = CCTE_Shafer_MEA_acute_per_burst_spike_number_mean: CCTE's Neural Acute Assay for Average Number of Spikes Per Burst, Shafer Lab (AID 2284015);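 note: hits are decreases in mean spikes per burst versus baseline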
How it was run: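 Percent change in mean spikes per single-electrode burst is compared between a 40 min baseline and a 40 min recording with compound (0.03-40 uM). Cultures were rat cortical neurons on MEA plates at DIV 13 or 15, recorded at 37 C, with DMSO as the negative control.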

[11] = CCTE_Shafer_MEA_acute_interburst_interval_mean: CCTE's Neural Acute Assay for Mean Interburst Interval, Shafer Lab (AID 2284016);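 note: percent change of mean interburst interval versus each well's own pre-dose baseline; curves fitted for decrease in interburst interval relative to DMSO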
How it was run: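 Percent change in mean single-electrode interburst interval was calculated per well from 40 min recordings before and after compound (0.03-40 uM). Recordings were made at 37 C on rat cortical cultures at DIV 13 or 15, with spikes detected at 8x rms threshold.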

[12] = CCTE_Shafer_MEA_acute_burst_percentage_mean: CCTE's Neural Acute Assay for Percentage of Spikes in a Burst, Shafer Lab (AID 2284017);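 for AC50: curve fitted for loss of signal so potency reflects decreased burst percentage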
How it was run: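 Well-level mean burst percentage from a 40-min recording after compound (0.03-40 uM) expressed as percent change from a 40-min baseline at 37C. Cultures: primary rat cortical neurons on MEA, dosed on DIV 13 or 15; fitted downward relative to DMSO.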

[13] = CCTE_Shafer_MEA_acute_burst_percentage_std: CCTE's Neural Acute Assay for Standard Deviation of Burst Percentage, Shafer Lab (AID 2284018);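 note: fitted in the negative direction so actives lower burst percentage SD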
How it was run: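 Primary rat cortical neurons on 16-electrode MEA wells were recorded 40 min at baseline (DIV 13 or 15), then 40 min after compound (0.03-40 uM), at 37 C. Well value is SD across electrodes of spikes-in-bursts/total spikes; endpoint is percent change, DMSO-referenced.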

[14] = CCTE_Shafer_MEA_acute_per_network_burst_spike_number_std: CCTE's Neural Acute Assay for Standard Deviation of Number of Spikes in a Network Burst, Shafer Lab (AID 2284020);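 note: fitted for decrease in spike-number SD versus DMSO so actives lower it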
How it was run: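 Acute MEA exposure, rat cortical neurons, 0.03-40 uM. Per-well % change versus own baseline; DMSO as negative control.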

[15] = CCTE_Shafer_MEA_acute_per_network_burst_electrodes_number_mean: CCTE's Neural Acute Assay for Mean Number of Electrodes in a Network Burst, Shafer Lab (AID 2284021);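 note: curves fitted for decreases only so hits reduce electrodes per burst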
How it was run: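 Rat primary cortical neurons on 48-well MEAs, DIV 13 or 15, were treated at 0.03-40 uM. Spikes were detected at 8x rms noise and recorded at 37 C. The mean electrodes per network burst in a 40 min exposure recording was expressed as percent change from a 40 min baseline.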

Compound: FC(F)C(F)(F)COCC1CO1 (centres undefined)
- AC50 (DIO1 (gene 1733)): 19.8 µM (active)

Compound: O=C(NO)C1(NS(=O)(=O)c2ccc(Oc3ccc(F)cc3)cc2)CCOCC1
- AC50 [1]: 39.2 µM (active)
- outcome [2]: inactive
- outcome [3]: inactive
- outcome [4]: inactive
- outcome [5]: inactive
- outcome [6]: inactive

Compound: CC(C)C(=O)Nc1ccc([N+](=O)[O-])c(C(F)(F)F)c1
- AC50 [7]: 5.06 µM (active)
- AC50 [8]: 5.21 µM (active)
- outcome [4]: inactive
- outcome [5]: inactive
- outcome [6]: inactive
- outcome [9]: inactive
- AC50 [10]: 4.66 µM (active)
- AC50 [11]: 30.8 µM (active)
- AC50 [12]: 6.55 µM (active)
- outcome [13]: inactive
- AC50 [14]: 5.47 µM (active)
- outcome [15]: inactive

Compound: O=S(=O)(O)c1ccc(N=Nc2c(O)ccc3cc(S(=O)(=O)O)ccc23)cc1
- outcome [7]: inactive
- outcome [8]: inactive
- outcome [4]: inactive
- outcome [5]: inactive
- outcome [6]: inactive
- outcome [9]: inactive
- outcome [10]: inactive
- outcome [11]: inactive
- outcome [12]: inactive
- outcome [13]: inactive
- outcome [14]: inactive
- outcome [15]: inactive

Compound: Cc1nccn1-c1ccc(Sc2cccc(C3(C(N)=O)CCOCC3)c2)cc1
- AC50 [1]: 9.2 µM (active)
- AC50 [2]: 13.2 µM (active)
- outcome [3]: inactive
- outcome [4]: inactive
- outcome [5]: inactive

Compound: O=C(O)[C@H](O)[C@@H](O)C(=O)O
- outcome [4]: inactive
- outcome [5]: inactive

Compound: CC1(C)C(=O)N(Cl)C(=O)N1Cl
- outcome [4]: inactive
- outcome [5]: inactive
- outcome [6]: inactive

Compound: C[C@]12C=CC(=O)C=C1CC[C@H]1[C@@H]3C[C@@H](O)[C@](O)(C(=O)CO)[C@@]3(C)C[C@H](O)[C@@]12F
- outcome [4]: inactive
- outcome [5]: inactive
- outcome [6]: inactive

Compound: c1ccc2ncccc2c1
- outcome [4]: inactive
- outcome [5]: inactive

Compound: CC(C)CC(C)O (centres undefined)
- outcome [4]: inactive
- outcome [5]: inactive

Compound: O=C(O)c1ccc2c(c1)nc(C(=O)NC1CCN(C3CC3)CC1)n2Cc1cc(-c2ccc(Cl)s2)on1
- outcome [4]: inactive
- outcome [5]: inactive
- outcome [6]: inactive

Compound: S=P(N1CC1)(N1CC1)N1CC1
- outcome [4]: inactive
- outcome [5]: inactive

Compound: CCCOc1ccc(S(=O)(=O)N2CCN(CC)CC2)cc1-c1nc2c(CC)n(Cc3ccccn3)nc2c(=O)[nH]1
- outcome [4]: inactive
- outcome [5]: inactive

Compound: CCCC(CCC)C(=O)O
- outcome [4]: inactive
- outcome [5]: inactive
- outcome [6]: inactive

Compound: CCCCN1C(=O)[C@@H]([C@H](O)C2CCCCC2)NC(=O)C12CCN(Cc1ccc(Oc3ccc(C(=O)O)cc3)cc1)CC2
- outcome [4]: inactive
- outcome [5]: inactive
- outcome [6]: inactive

Compound: CC(=O)c1ccccc1
- outcome [4]: inactive
- outcome [5]: inactive
- outcome [6]: inactive

Compound: NC(=O)N1c2ccccc2C=Cc2ccccc21
- outcome [4]: inactive
- outcome [5]: inactive
- outcome [6]: inactive

Compound: CCCCCOC(C)=O
- outcome [4]: inactive
- outcome [5]: inactive

Compound: OCCNCCO
- outcome [4]: inactive
- outcome [5]: inactive
- outcome [6]: inactive

Compound: O=C(O)c1cccc(C(=O)O)c1
- outcome [4]: inactive
- outcome [5]: inactive

Compound: CCOC(N)=O
- outcome [4]: inactive
- outcome [5]: inactive

Compound: C=CN1CCCC1=O
- outcome [4]: inactive
- outcome [5]: inactive
- outcome [6]: inactive

Compound: O=C(N[C@H](CO)[C@H](O)c1ccc([N+](=O)[O-])cc1)C(Cl)Cl
- outcome [4]: inactive
- outcome [5]: inactive
- outcome [6]: inactive

Compound: CCCCCCCCCCCCCCO
- outcome [4]: inactive
- outcome [5]: inactive
